Potency data for 40 compounds are collected here from PubChem BioAssay (NCATS).

Records with an inconclusive call do not appear. Entries that show only a call come without a potency. Activity calls are given as the source filed them. Calls follow the shape of the dose curve; as a rule, active = well fitted cell-killing curve with a large enough effect; inconclusive = small, poorly fitted or top-dose-only effect; inactive = flat fitted curve, though single readings scatter. Bridge positions count the residues as written; N and C are the ends. Square brackets hold non-standard residues; d marks the D form. Peptide text beside a SMILES is read from it. * marks the point of attachment. ξ: configuration not given here. Octanoyl(6-Me) = CCC(C)CCCCC(=O)*; ξThr(3R) = C[C@@H](O)C(N)C(=O)O; dDab = NCC[C@@H](N)C(=O)O; Dab = NCC[C@H](N)C(=O)O
Also: nearly all actives have a fitted effect of over 35% in size.
Potency is read from the fitted curve at half-maximal effect.

One assay can be described thus: Quantitative highthroughput screen to assess conditional lethalithy of P12 Ichikawa cells grown in Human Plasma-Like Medium with dialyzed fetal bovine serum (HPLM+ds) (AID 1963879). The conditions noted are these: ATP luminescence, 48 h; Potency: viability; series mostly up to 45.8 µM. Put shortly: (§1)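 Each medium arm—HPLM with 10% dialyzed FBS, or RPMI1640 with 5 mM glucose and 10% untreated or dialyzed FBS—was screened against an 11-point, 3-fold compound titration for 48 h at 37 °C, with CellTiter-Glo luminescence as endpoint.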
For `COc1cc2c(Oc3ccc(NC(=O)C4(C(=O)Nc5ccc(F)cc5)CC4)cc3F)ccnc2cc1OCCCN1CCOCC1`, the Potency is 1.48 µM (active).

`Oc1ccc2ccccc2c1SSc1c(O)ccc2ccccc12`: the Potency result is “inactive”.

With `Cc1ccc(S(=O)(=O)Nc2nc3ccccc3nc2Nc2ccc3nsnc3c2)cc1`, the Potency is 5.75 µM (active).

As to `Cc1cc(O)c2c(c1)C(=O)c1cccc(O)c1C2=O`, the Potency is 18.7 µM (active).

For `O=C1N(c2ccccc2)c2ccccc2C1(Cc1ccncc1)Cc1ccncc1`, the Potency entry is “inactive”.

As to `O=C(NCCCNc1nc(Nc2cccc(NC(=O)N3CCCC3)c2)ncc1I)c1cccs1`, the Potency entry is “inactive”.

As for `NS(=O)(=O)c1cc(Cl)c(Cl)c(S(N)(=O)=O)c1`, the Potency entry is “inactive”.

`CCc1cccc2c3c([nH]c12)C(CC)(CC(=O)O)OCC3` (stereo not given): the Potency result is “inactive”.

On to `CCC(=O)N[C@H]1CC[C@H](C(=O)N(C)c2ccc(-c3nc4ccccc4o3)cc2)C1`, for which the Potency result was “inactive”.

For the compound `CC(C)C[C@@H](N)[C@H](O)C(=O)N[C@H](C(=O)N[C@H](C(=O)N[C@@H](CC(=O)O)C(=O)O)C(C)C)C(C)C`, the Potency result was “inactive”.

`CN1CCN(CCCN2c3ccccc3Sc3ccc(C(F)(F)F)cc32)CC1`: the Potency is 13.2 µM (active).

In the case of `Cc1c(C(=O)Nc2ccc(N3C[C@@H](C)O[C@@H](C)C3)nc2)cccc1-c1ccc(OC(F)(F)F)cc1`, the Potency was 2.35 µM (active).

For the compound `CC(C)Oc1cc(Nc2nc(N[C@@H](C)c3ccc(F)cn3)ncc2Cl)[nH]n1`, the Potency is 0.833 µM (active).

In the case of `CCC(c1ccc(O)cc1)C(CC)c1ccc(O)cc1` (stereo not given), the Potency result was “inactive”.

As for `CC(C(=O)O)c1cccc(C(=O)c2ccccc2)c1` (stereo not given), the Potency result was “inactive”.

With `Cc1ccn(-c2ccc(-c3ncco3)cc2)c(=O)c1-c1ccc2nc(N)ncc2c1`, the Potency entry is “inactive”.

With `c1cc(OCCN2CCCCC2)cc(-c2n[nH]c3ccc(-c4ncn[nH]4)cc23)c1`, the Potency entry is “inactive”.

Regarding `NC(=O)c1cccc(-c2cc(Nc3ccc(OC(F)(F)F)cc3)ncn2)c1`, the Potency result is “inactive”.

Turning to `O=C(O)C1CCCN(CCC=C(c2ccccc2)c2ccccc2)C1` (stereo not given), the Potency result was “inactive”.

As to `CCC(C)CCCCC(=O)N[C@@H](CCN)C(=O)NC(C(=O)N[C@H](CCN)C(=O)N[C@@H]1CCNC(=O)C([C@@H](C)O)NC(=O)[C@@H](CCN)NC(=O)[C@@H](CCN)NC(=O)[C@@H](CC(C)C)NC(=O)[C@H](Cc2ccccc2)NC(=O)[C@H](CCN)NC1=O)[C@@H](C)O` (stereo partly drawn) ({Octanoyl(6-Me)}-[Dab][ξThr(3R)][dDab][dDab][Dab]F[dL][dDab][dDab][ξThr(3R)]; lactam 4-C), the Potency entry is “inactive”.

As for `Clc1ccc(C(Cn2ccnc2)OCc2c(Cl)cccc2Cl)c(Cl)c1` (stereo not given), the Potency entry is “inactive”.

Take `Cc1cc(CN2CCN(c3c(Br)cnc4nc(-c5ccc(N6CCN(C)CC6)cc5)[nH]c34)CC2)no1`: the Potency was 1.05 µM (active).

On to `COc1c(N2CCNC(C)C2)c(F)cc2c(=O)c(C(=O)O)cn(C3CC3)c12` (stereo not given), for which the Potency entry was “inactive”.

With `CCn1c(-c2nonc2N)nc2cnc(Oc3cccc(NC(=O)c4ccc(OCCN5CCOCC5)cc4)c3)cc21`, the Potency was 9.35 µM (active).

`COC(=O)[C@H](CCCN=C(N)N)NS(=O)(=O)c1ccc(C)cc1`: the Potency result was “inactive”.

Turning to `COc1ccc2cc(-c3nc(-c4ccc(S(C)=O)cc4)[nH]c3-c3ccncc3)ccc2c1` (stereo not given), the Potency entry was “inactive”.

Consider `CN(C)Cc1ccc(-c2nc3cccc4c3n2CCNC4=O)cc1`, for which the Potency entry was “inactive”.

Turning to `CC(C)(C)C(=O)OCOP(=O)(COCCn1cnc2c(N)ncnc21)OCOC(=O)C(C)(C)C`, the Potency was 0.526 µM (active).

Consider `CCS(=O)(=O)c1cccc(-c2cc(C(=O)NC3CCN(C)CC3)c(C)c3[nH]c4ncc(C)cc4c23)c1`, for which the Potency was 0.264 µM (active).

Consider `O=C(Nc1cccc(Cl)c1)Nc1ncc(CCNc2ncnc3ccsc23)s1`, for which the Potency was 0.372 µM (active).

As to `COc1ccccc1OCCNCC(O)COc1cccc2[nH]c3ccccc3c12` (stereo not given), the Potency entry was “inactive”.

As to `NCCc1ccc(O)c(O)c1`, the Potency result is “inactive”.

For `Cc1ccccc1-n1c(Cn2nc(-c3cccc(O)c3)c3c(N)ncnc32)nc2cccc(C)c2c1=O`, the Potency was 2.96 µM (active).

As for `NC1CCC(N[C@@H]2C[C@H]2c2ccccc2)CC1` (stereo not given in full), the Potency entry is “inactive”.

As to `C[C@@H](NC(=O)c1ncnc(N)c1Cl)c1ncc(C(=O)Nc2cc(C(F)(F)F)c(Cl)cn2)s1`, the Potency result was “inactive”.

On to `C[C@H](CCC(=O)O)[C@H]1CCC2C3C[C@H](O)[C@@H]4C[C@H](O)CC[C@]4(C)C3CC[C@@]21C` (stereo not given in full), for which the Potency result is “inactive”.

Turning to `COc1cc2nc(N3CCCN(C)CC3)nc(NC3CCN(Cc4ccccc4)CC3)c2cc1OC`, the Potency was 11.8 µM (active).

With `Clc1ccc2c(c1)C(N1CCNCC1)=Nc1ccccc1O2`, the Potency entry is “inactive”.

As to `OCc1ccc(-c2ccc(-c3ccc(CO)s3)o2)s1`, the Potency result was “inactive”.

On to `CN1CCC(=C2c3ccccc3CC(=O)c3sccc32)CC1`, for which the Potency entry is “inactive”.

A short description of a further assay: Quantitative highthroughput screen to assess conditional lethalithy of P12 Ichikawa cells grown in RPMI1640 with dialyzed fetal bovine serum (RPMI+ds) (AID 1963880). The conditions noted are these: ATP luminescence, 48 h; Potency: P12-Ichikawa viability; series mostly up to 45.8 µM. Put shortly: as §1
Take `COc1cc2c(Oc3ccc(NC(=O)C4(C(=O)Nc5ccc(F)cc5)CC4)cc3F)ccnc2cc1OCCCN1CCOCC1`: the Potency was 1.66 µM (active).

For `NS(=O)(=O)c1cc(Cl)c(Cl)c(S(N)(=O)=O)c1`, the Potency result is “inactive”.

Take `CCC(c1ccc(O)cc1)C(CC)c1ccc(O)cc1` (stereo not given): the Potency entry was “inactive”.

In the case of `C[C@H](CCC(=O)O)[C@H]1CCC2C3C[C@H](O)[C@@H]4C[C@H](O)CC[C@]4(C)C3CC[C@@]21C` (stereo not given in full), the Potency entry was “inactive”.

`COc1cc2nc(N3CCCN(C)CC3)nc(NC3CCN(Cc4ccccc4)CC3)c2cc1OC`: the Potency was 11.8 µM (active).
